# Assay results published in PubChem BioAssay AID1076 (NMMLSC, 2008).
# Assay: LNCaP cell loss by flow event count, confirmation, cytotoxicity control for prostate differentiation activator project, single point (AID 1076);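 further: counts scatter-gated live cells after medium removal discards detached dead cells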
# Conditions: flow cytometry event count, 4 d, event count, at 10 µM, stronger effect = lower value
row,SMILES,cell event count
1,O=C(Nc1ccc2oc(Cc3ccc(Cl)cc3)nc2c1)c1cccnc1,96
2,Cn1c(C(=O)NCCCN2CCN(c3cccc(Cl)c3)CC2)cc2c(=O)n(C)c3ccccc3c21,251
3,COC(=O)c1cc2oc3ccccc3c2n1CC(=O)Nc1ccccc1OC,184
4,COC(=O)c1[nH]c2c(c1C)C(=O)CCC2,252
5,COc1ccc(CCNC(=O)C2CCN(Cc3nc(-c4ccccc4C)oc3C)CC2)cc1OC,188
6,COCCn1c(=O)[nH]c2cc(C(=O)NCCCN3CCN(c4ccc(F)cc4)CC3)ccc2c1=O,194
7,Cc1nnc(NCc2n[nH]c(=O)c3ccccc23)c2ccccc12,219
8,Cc1ccc(-n2nc3cc(Cl)c(NC(=O)c4ccco4)cc3n2)cc1,236
9,COc1ccc(-c2nc(CN3CCC(C(=O)N4CCc5ccccc54)CC3)c(C)o2)cc1OC,298
10,CCCN(CCC)CCNC(=O)C1CCN(Cc2nc(-c3ccc(Cl)cc3)oc2C)CC1,120
11,Cc1cccc(-c2nc(CN3CCCC(C(=O)NC4CCC(C)CC4)C3)c(C)o2)c1 (stereo not drawn),138
12,Cc1ccc(-c2noc(CCC(=O)NC3CCN(Cc4ccccc4)CC3)n2)cc1,77.5
13,COc1ccc(S(=O)(=O)CCC(=O)O)cc1,47
14,Cc1ccccc1-c1nc(CN2CCC(C(=O)NCCCN3CCOCC3)CC2)c(C)o1,126
15,CCN1CCCC1CNC(=O)C1CCN(Cc2nc(-c3cccc(Br)c3)oc2C)CC1 (stereo not drawn),78
16,Cc1ccc(S(=O)(=O)NCCCCC(NC(=O)OC(C)(C)C)C(=O)O)cc1 (stereo not drawn) (tested in a mixture with another compound),138
17,CCc1cc(C)cc(OCCNC(=O)c2ncn[nH]2)c1,54
18,O=C(NCCCN1CCN(c2cccc(Cl)c2)CC1)c1cccc(N2CCCC2=O)c1,176
19,CCc1nn(C(C)C(=O)N2CCc3ccccc3C2)c(=O)c2cc3occc3n12 (stereo not drawn),123

row,SMILES,cell event count
1,COc1ccc(-c2noc(CCC(=O)NCCCN3CCC(C)CC3)n2)cc1,136
2,CC(C)N1CCC2(CC1)N=C(c1ccc3c(c1)OCO3)CC(c1cc(Cl)ccc1O)N2 (stereo not drawn),43.5
3,COc1ccc(-n2cc(-c3ccccc3)c3c(N4CCN(CCO)CC4)ncnc32)cc1,174
4,Cc1cccc(-c2nc(CN3CCCC(C(=O)NC4CCCCCC4)C3)c(C)o2)c1 (stereo not drawn),222
5,COc1ccc(-c2cc(C(F)(F)F)nc(N3CCN(Cc4ccccc4)CC3)n2)cc1OC,376
6,O=C(NCC1CCCO1)C1CC(c2ccc(Cl)c(Cl)c2)=NO1 (stereo not drawn),79
7,COc1ccc(-c2ccc(-c3nnn(CC(C)=O)n3)cc2)cc1,116
8,COc1ccc(-c2ccc(-c3noc(-c4ccccc4)n3)c(OC)n2)cc1,32
9,Cc1ccc(Cl)cc1N1CCN(C(=O)c2cc3c(=O)n(C)c4ccccc4c3n2C)CC1,10.5
10,Cc1oc(-c2cccc(Cl)c2)nc1CN1CCCC(C(=O)NC(C)c2ccc3c(c2)OCCO3)C1 (stereo not drawn),136
11,COc1ccc(OC)c(CNC(=O)CCNC(=O)Cn2ccc3ccccc3c2=O)c1,73
12,COc1ccc(CCn2c(=N)c(C(=O)NCc3ccco3)cc3c(=O)n4ccccc4nc32)cc1,225
13,Cc1ccc2c(c1)NC(=O)C(CC(=O)NCCCN1CCN(c3cc(C)ccc3C)CC1)O2 (stereo not drawn),152
14,Cc1oc(-c2ccccc2F)nc1CN1CCC(C(=O)NC2CCCCCCC2)CC1,90
15,Cc1oc(-c2ccc(Cl)cc2)nc1CN1CCCC(C(=O)NCc2cccnc2)C1 (stereo not drawn),67
16,O=C(NCCCN1CCN(c2cccc(Cl)c2)CC1)C1CCC(=O)N1Cc1ccccc1Cl (stereo not drawn),239
17,CCOC(=O)c1c(NCc2ccc3c(c2)OCO3)c2ccccc2[nH]c1=O,357
18,COc1ccc(-n2c(C)nc3c(cnn3-c3ccc(Cl)cc3)c2=O)cc1,84
19,Cc1cc2c(=O)n(CC(=O)N3CCN(c4ccccc4)CC3)cnc2s1,170
